In the library only some 2.2% were active in any assay of this set; here they are far more common.
DENV2 CPE rescue: inhibitors of DENV2 cytopathic effect, primary screen, cell-based, plate reader, single concentration | DENV2-infected cells, cytopathic effect rescue | CPE inhibition, % at 9.99 µM | 350,000 compounds, 1.7% hits; in the data active = CPE inhibition above about 20%, passing the limit was not always enough; inconclusive = no clear call, values can overlap the other calls; tested in BHK-21 cells;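 also: 0% = median of neutral control wells and 100% = median of positive control wells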
miR122 inh: miR-122 Renilla sensor signal increase in Huh7, primary screen, miR-122 inhibitor project, cell-based, single point, plate reader; Huh7 miR-122 Renilla luciferase sensor, 48 h; neutral wells = 0, positive control = 100; activation (reporter increase), % at 12.5 µM; 340,000 compounds, 0.3% hits; AID 602342, 2012;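 active = mean replicate activation score at least 90 and every replicate individually at or above 90; inconclusive = only one of the two criteria met; inactive = neither criterion met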;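 also: higher luciferase means less miR-122 activity so hits act as miR-122 inhibitors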
Statin myotox sup: suppressors of statin myotoxicity in C2C12 myotubes, primary screen, cell-based, single point, plate reader; AID 602340, 2012; rescue of ATP level, % at 7.49 µM; C2C12 myotubes + simvastatin, ATP luminescence, 48 h; scaled: DMSO 0, geranylgeraniol control 100; 330,000 compounds, 0.78% hits;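 active = mean ATP rescue above about 67%, or every replicate alone reaching that limit, limit read from the data, passing the limit was not always enough; inconclusive = no clear call, values can overlap the other calls; inactive = mean under the limit and some replicate under it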;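 also: myotubes were challenged with 10 µM simvastatin during compound exposure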
PvdQ acylase: P. aeruginosa PvdQ acylase inhibitors, primary screen, biochemical, fluorescence, plate reader and imaging, single point; PvdQ acylase [Pseudomonas aeruginosa LESB58]; purified PvdQ acylase; inhibition, % at 10 µM; 340,000 compounds, 0.063% hits; in the data active = inhibition above about 30%, passing the limit was not always enough; inconclusive = no clear call, values can overlap the other calls;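 also: 0% = vehicle neutral wells and 100% = reference inhibitor wells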
PGC1a acetyl inh: inhibitors of PGC1a acetylation signal, primary screen, cell-based, U2OS, AlphaScreen, inhibitor mode; AlphaScreen anti-acetyl-lysine; with virally co-expressed GCN5 acetyltransferase; inhibition, % at 15.6 µM; 350,000 compounds, 0.17% hits;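 active = every replicate shows inhibition of at least 40%; inconclusive = mean inhibition at least 40% but some replicate below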;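 also: 0% = neutral control wells and 100% = positive control wells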
An asterisk follows results filed as active; [ ] = another dose, or the depositor's remark.

What do the screens show for `N#C[C@@H]1[C@@H](c2ccccc2)[C@H](CO)N1S(=O)(=O)c1ccc(-c2ccccc2)cc1`?
DENV2 CPE rescue: 1; Statin myotox sup: 88*; PGC1a acetyl inh: 1

Results for COC(=O)c1ccc(/C=C(\C#N)c2ccccn2)cc1 ?
DENV2 CPE rescue: 0; miR122 inh: -6; Statin myotox sup: -6; PvdQ acylase: 71*; PGC1a acetyl inh: 12

How did COc1ccc(C(CNC(=O)c2ccc(N3CCCC3=O)cc2)N(C)C)cc1 (centres undefined) do in these assays?
miR122 inh: -12; Statin myotox sup: 84*; PvdQ acylase: 7; PGC1a acetyl inh: 5

What do the screens show for `O=C(c1cccs1)N(Cc1nc2sc3c(c2c(=O)[nH]1)CCCC3)C1CCCC1`?
miR122 inh: 7; Statin myotox sup: 22; PvdQ acylase: -16; PGC1a acetyl inh: -12

Results for CCOc1ccc(/C=N/NC(=O)c2ccc(F)cc2)cc1CN1CC2CC(C1)c1cccc(=O)n1C2 (centres undefined) ?
DENV2 CPE rescue: 20*; miR122 inh: -1; Statin myotox sup: 7; PvdQ acylase: -10; PGC1a acetyl inh: 1

Results for COc1ccc(C(C)C)cc1S(=O)(=O)NCc1ccccn1 ?
miR122 inh: 28; PvdQ acylase: -5

Results for O=S(=O)(c1ccccc1)c1cc(O)ccc1O ?
DENV2 CPE rescue: -2; miR122 inh: 221*; Statin myotox sup: 2; PvdQ acylase: -13

What do the screens show for `CCOc1cc(/C=C2\CN(C)C/C(=C\c3ccc(O)c(OCC)c3)C2=O)ccc1O`?
DENV2 CPE rescue: 14; Statin myotox sup: 16; PvdQ acylase: 8; PGC1a acetyl inh: 53*

Results for C[C@H](CO)N1C[C@H](C)[C@H](CN(C)C(=O)Nc2ccc(C(F)(F)F)cc2)Oc2c(NC(=O)Nc3ccccc3)cccc2C1=O ?
DENV2 CPE rescue: -9; miR122 inh: -6[16.7 µM]; Statin myotox sup: -3; PGC1a acetyl inh: 7

Results for CC(=O)N(C)C[C@H]1Oc2ncc(-c3ccc(C(=O)N(C)C)cc3)cc2C(=O)N([C@H](C)CO)C[C@H]1C ?
DENV2 CPE rescue: 7; miR122 inh: -1[16.7 µM]; Statin myotox sup: 3; PGC1a acetyl inh: 0

How did Cc1cccc(-c2ccc([C@@H]3[C@H](CO)N4CCCCN(S(=O)(=O)c5cccc(C)c5)C[C@@H]34)cc2)c1 do in these assays?
DENV2 CPE rescue: 23*; miR122 inh: -4[16.7 µM]; PGC1a acetyl inh: -12

Results for C[C@@H]1CN([C@@H](C)CO)C(=O)Cc2cc(NS(=O)(=O)c3cccs3)ccc2O[C@H]1CN(C)C(=O)Nc1cccc2ccccc12 ?
DENV2 CPE rescue: 2; miR122 inh: -3[16.7 µM]; Statin myotox sup: 51; PGC1a acetyl inh: -3

What do the screens show for `O=[N+]([O-])c1ccc(Oc2ccc(/C=N/O)cc2)nc1`?
DENV2 CPE rescue: -4; PvdQ acylase: 7; PGC1a acetyl inh: -7

How did C[C@H]1CN([C@@H](C)CO)C(=O)Cc2cc(NS(=O)(=O)c3ccc(F)cc3)ccc2O[C@@H]1CN(C)C(=O)Nc1ccccc1 do in these assays?
DENV2 CPE rescue: 62*; miR122 inh: 5[16.7 µM]; Statin myotox sup: 14; PGC1a acetyl inh: -5

How did CCS(=O)(=O)NCC[C@@H]1CC[C@@H](NC(=O)C2CCC2)[C@@H](CO)O1 do in these assays?
DENV2 CPE rescue: 6; Statin myotox sup: 2; PGC1a acetyl inh: -1

Results for COCC(=O)N1CC(=O)N2[C@H](C1)[C@H](c1ccc(-c3cccnc3)cc1)[C@@H]2CO ?
DENV2 CPE rescue: inconclusive; PGC1a acetyl inh: 5

What do the screens show for `Cc1ccc(S(=O)(=O)N(C)C[C@H]2Oc3ncc(C#CC4(O)CCCC4)cc3C(=O)N([C@H](C)CO)C[C@H]2C)cc1`?
DENV2 CPE rescue: 21*; miR122 inh: 5[16.7 µM]; Statin myotox sup: -20; PGC1a acetyl inh: -5

Results for CC(C)c1ccc(/C=N/NC(=O)c2cc(-c3cccc([N+](=O)[O-])c3)n[nH]2)cc1 ?
DENV2 CPE rescue: 34*; miR122 inh: 2; PvdQ acylase: 10; PGC1a acetyl inh: -14

Results for O=C(O)CC(C(=O)O)n1nc(-c2ccccc2)cc1-c1ccccc1 (centres undefined) ?
miR122 inh: 1; Statin myotox sup: -9; PvdQ acylase: -5; PGC1a acetyl inh: -4

Results for CCc1ccc(NC(=O)CN2CCc3ccccc3C2)cc1 ?
miR122 inh: 265*; Statin myotox sup: 0; PvdQ acylase: 2

How did CCOc1ccccc1NC(=O)Cn1cnc2c(cnn2-c2ccc(C)c(C)c2)c1=O do in these assays?
miR122 inh: -1; Statin myotox sup: 132*; PvdQ acylase: -13; PGC1a acetyl inh: 2

How did COc1ccc(CN(C)C[C@@H]2Oc3ccc(NC(=O)CCC(F)(F)F)cc3CC(=O)N([C@H](C)CO)C[C@@H]2C)cc1 do in these assays?
DENV2 CPE rescue: 2; miR122 inh: -2[16.7 µM]; Statin myotox sup: 9; PGC1a acetyl inh: 2

Results for O=C(C[C@@H]1C[C@H]2c3cc(NC(=O)CC4CC4)ccc3O[C@H]2[C@H](CO)O1)NCCN1CCCCC1 ?
DENV2 CPE rescue: 6; miR122 inh: -2[16.7 µM]; Statin myotox sup: 2; PGC1a acetyl inh: -3

Results for C[C@@H]1CN([C@H](C)CO)S(=O)(=O)c2ccc(C#Cc3ccccc3)cc2O[C@@H]1CN(C)C(=O)c1ccccn1 ?
DENV2 CPE rescue: 42*; miR122 inh: -18[16.7 µM]; Statin myotox sup: 13; PGC1a acetyl inh: -12

What do the screens show for `COc1ccc(CN(C)C[C@H]2OCCCC[C@@H](C)Oc3ccc(NS(=O)(=O)c4ccccc4)cc3C(=O)N([C@H](C)CO)C[C@H]2C)cc1`?
DENV2 CPE rescue: 7; miR122 inh: 1[16.7 µM]; PGC1a acetyl inh: 2

What do the screens show for `Cc1ccnc(N2CCCC(C(=O)NCc3cccs3)C2)n1` (centres undefined)?
miR122 inh: 0; Statin myotox sup: 11; PvdQ acylase: 9; PGC1a acetyl inh: -4

Results for O=C(O)CCC(C(=O)O)n1c(O)c(C2=c3ccccc3=NC2=O)sc1=S (centres undefined) ?
miR122 inh: 1; Statin myotox sup: 112*; PvdQ acylase: -10; PGC1a acetyl inh: 7

Results for O=C(Cc1cccc([N+](=O)[O-])c1)Nc1cccc(C(=O)N2CCCC2)c1 ?
DENV2 CPE rescue: 2; miR122 inh: -6; Statin myotox sup: 16; PvdQ acylase: 4
